# Data reported in PubChem BioAssay (NCATS).
# “And” between values parts separate entries of the source, which are not always exact repeats. Equal values may be shown once. Records with an inconclusive call do not appear. Values without a mark were called inactive. The source made the active and inactive calls. Calls come from the whole dose curve; as a rule, active = well fitted curve in the direction sought with a large enough effect; inconclusive = small, poorly fitted or top-dose-only effect, or another doubt; inactive = no such curve, though single readings can be large or run the other way.
# Test: qHTS Assay for Identifying Gametocytocidal Compounds (AID 743244);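 for max response: actives lower the fluorescent signal which means gametocytes are killed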
# Settings: P. falciparum 3D7 stage III-V gametocytes, alamarBlue, 72 h; max response: hits give low values
# Outline: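 Viability read-out was resazurin reduction (alamarBlue, 24 h) measured at Ex 525/Em 598 nm. Beforehand, late-stage (III-V) 3D7 P. falciparum gametocytes at 20,000 cells/well were incubated with compound 72 h at 37C under 5% CO2.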
# % is set by controls: 0 for no effect and ±100 for the full control effect; potency is the fitted concentration of half-maximal effect.
Structure (SMILES),max response,Potency
CN1C(=O)CC(=O)N(c2ccccc2)c2cc(Cl)ccc21,16.1%,
CNCC(=O)c1ccc(O)c(O)c1,39.9%,
CCN[C@H](C)Cc1cccc(C(F)(F)F)c1,16.7%,
COc1c2c(cc3c1OCO3)CCN(C)C2,7.33%,
C[C@@H](N)[C@@H](O)c1ccccc1,12.7%,
CCC1(CC)C(=O)C=CNC1=O,-13.9%,
C[C@H]1[C@@H]2Cc3ccc(O)cc3[C@@]1(C)CCN2C,2.87%,
CC(=O)NC1CCSC1=O (stereo not drawn),-2.2% and 7.47%,
CN[C@@H](C)Cc1ccccc1,5.78%,
Cc1nnc2n1-c1ccc(Cl)cc1C(c1ccccc1Cl)=NC2,-0.695%,
COC1CC(=C(c2cccs2)c2cccs2)C[N+](C)(C)C1 (stereo not drawn),,8.91 µM (active)
CN1C(=O)NC(=O)C(C)(C2=CCCCC2)C1=O (stereo not drawn),8.57% and 23.3%,
C=CCC1([C@H](C)CCC)C(=O)NC(=O)NC1=O,-4.95%,
CN1CC[C@]23c4c5ccc(O)c4O[C@H]2[C@@H](O)CC[C@H]3[C@H]1C5,10.1%,
O=[N+]([O-])O[C@H]1CO[C@H]2[C@@H]1OC[C@H]2O[N+](=O)[O-],30.8%,
c1ccc2c(c1)sc1ccccc12,5.76%,
CC(=O)OCC1=C(C(=O)O)N2C(=O)[C@@H](N)[C@H]2SC1,-3.04%,
CN1C(=O)C(O)N=C(c2ccccc2)c2cc(Cl)ccc21 (stereo not drawn),6.95%,
